About 83,000 compounds went through this panel and 20% of them were active in at least one assay; those are over-represented in the sample as a whole.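 How to read the values: 0–100, growth inhibition (40 = 60% inhibited); 0, no net growth; -100 to 0, cell death (-40 = 40% of starting cells died; -100 = all dead).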 The source made the active and inactive calls.

The experiment deals with CAKI-1 renal. The experiment in a line: NCI-60 one-dose screen, 48 h (100 = growth as untreated, 0 = no growth, -100 = all killed). The settings on record: 10 µM. The method, then: Growth inhibition of the CAKI-1 human tumor cell line is measured as a screen for anti-cancer activity. Cells are grown in 96 well plates and exposed to the test compound for 48 hours. Compounds are tested at a single concentration, which is 10^-5 M for most compounds. The reported endpoint is percent growth (GI% or GIPRCNT), where numbers from 0 - 100% represent growth inhibition, and numbers from -100% - 0 represent cell death. For example, a value of 40 represents 60% growth inhibition. A value of 0 means no net growth occurred over the course of the experiment. A value of -40 indicates 40% of cells at the beginning of the experiment died by the end of the experiment. A value of -100 means all cells are dead at the end of the experiment.
NCI-60 Human Tumor Cell Lines Screen was performed using the standard one-dose NCI protocol, which is described in more detail at https://dtp.cancer.gov/discovery_development/nci-60/default.htm.
Compounds with GIPRCNT values below 10 were considered active. Activity score was based on GIPRCNT using the following formula: […]
Score is 0 for GIPRCNT values of 100 or above, 50 for GIPRCNT values of 0, and 100 for GIPRCNT values of -100.
As to `COc1ccc(N=C2C(=Nc3ccc(OC)cc3)N(c3ccc(N(C)C)cc3)C(=S)N2c2ccc(OC)cc2)cc1`, the growth is 53.3% (inactive).

As for `O=C1CC[C@@H]2CCCC[C@@H]2C1`, the growth is 102% (inactive).

On to `COc1ccc(/C=C/C(C)=N/OCC(=O)O)cc1`, for which the growth is 106% (inactive).

Regarding `COc1cc(NC(=O)c2sc3nc4c(cc3c2N)C(O)CCC4)cc(OC)c1` (stereo not given), the growth is 90.4% (inactive). To `Clc1ccc(-c2cn(-c3ccccc3)c(-c3ccccc3)n2)c(Cl)c1` belongs -22.8% (active); to `CCN1CCC(CCOC)(CN2c3ccccc3Sc3ccc(Cl)cc32)C1` (stereo not given), 46.6% (inactive); to `Cc1ccc(Nc2cc(C)nc(NCCCNc3ccnc4cc(Cl)ccc34)n2)cc1`, -87.2% (active). As for `COc1ccc(Nc2cc(C)nc(NCCCNc3ccnc4cc(Cl)ccc34)n2)cc1`, the figure is -69.6% (active); as for `COc1cc(-c2cc(/C=C/C(=O)c3ccc(F)c(F)c3)[nH]n2)cc(OC)c1OC`, 6.42% (active). To `O=C1OCC2=C1C(c1cccc(Cl)c1)c1cc3c(cc1N2CCO)OCO3` (stereo not given) belongs 39.6% (inactive); to `COc1cc2cc3c(nc2cc1OC)CCN3Cc1ccc(NC(=O)c2ccc(Cl)c(C(F)(F)F)c2)cc1`, 84.3% (inactive); to `Fc1ccc(-c2nnc(-c3c(-c4ccc(F)cc4)nc4ccccn34)o2)cc1`, 91.1% (inactive).

With `C(CCCC1=NCCO1)CCCC1=NCCO1`, the growth was 103% (inactive).

On to `COc1ccc(-c2nc3ncccn3c2-c2nnc(-c3ccsc3C)o2)cc1`, for which the growth was 82.9% (inactive). To `COc1ccc2c(c1)-c1c(c3cc(OC)ccc3n(CCN(C)C)c1=O)C2=O` belongs 1.94% (active). To `CCN(CC)CCN1CC(=O)Nc2cc(Cl)ccc21` belongs 90.7% (inactive); to `CC1(C)N=C(N)N=C(N)N1c1ccc(CCc2ccccc2)c(Cl)c1`, 53.2% (inactive).

Consider `Cn1c(N)c(N=Nc2ccc(S(=O)(=O)Nc3nccs3)cc2)c(=O)n(C)c1=O`, for which the growth was 95.4% (inactive).

Consider `Cc1ccc(-c2n[nH]c(=O)c3noc(-c4ccc(C)cc4)c23)cc1`, for which the growth is 16.9% (inactive).

Turning to `Cc1[nH]nc2c1C(c1cnn(C)c1)C(C#N)=C(N)O2` (stereo not given), the growth is 102% (inactive).

Consider `CN(C)C(=S)N/N=C\C=N/NC(=S)N(C)C`, for which the growth is 74.1% (inactive). To `COc1cc(Cl)cc(-c2nn(-c3cccc(NC(=O)c4ccc(Cl)c(Cl)c4)c3)cc2-c2ccncc2)c1` belongs 63.6% (inactive). On to `COc1ccc2c(c1OC)O/C(=C\c1ncc([N+](=O)[O-])n1C)C2=O`, for which the growth was -27.5% (active). As for `C#Cc1ccc(-n2c(/C=C/c3cc(OC)cc(OC)c3)nc3ncccc3c2=O)cc1`, the figure is 95.8% (inactive); as for `COc1cc(-c2nc(-c3nnc(-c4ccccc4Cl)o3)c3ccccn23)cc(OC)c1OC`, 86.2% (inactive). To `Clc1ccc(Nc2ccnc(NCCNc3ccnc4cc(Cl)ccc34)n2)cc1` belongs -7.16% (active); to `COc1cc2cc3c(nc2cc1OC)CCN3Cc1ccc(NC(=O)Nc2ccc(F)cc2F)cc1`, 62.3% (inactive); to `O=C(O)CC(Cl)C(Cl)CC(=O)O` (stereo not given), 91.6% (inactive). As for `CCC(=O)N1C/C(=C/c2ccc(Br)cc2)C(=O)/C(=C/c2ccc(Br)cc2)C1`, the figure is -25.9% (active); as for `Cc1cc(O)c(C(C)(C)C)cc1Sc1cc(C(C)(C)C)c(O)cc1C`, 32.3% (inactive); as for `COc1ccccc1CNCCN1C(=O)c2ccc3c4c(ccc(c24)C1=O)C(=O)N(CCNCc1ccccc1OC)C3=O`, -31.3% (active). As to `CS(=O)(=O)Nc1ccc(Nc2c3ccccc3nc3cc([N+](=O)[O-])ccc23)cc1`, the growth was 37.7% (inactive). As for `COc1ccc2c(c1)O/C(=C\c1ccc([N+](=O)[O-])s1)C2=O`, the figure is 44.2% (inactive); as for `CN(C)CC(O)c1ccc2cc(Br)c3ccccc3c2c1` (stereo not given), 73.1% (inactive).

On to `CN(C)CCNC(=O)c1cccn2c(=O)c3cc4ccccc4cc3nc12`, for which the growth was -2.45% (active).

Consider `CCCCN(CCCC)CCCCCCCCC(O)c1cc2ccccc2c2ccccc12` (stereo not given), for which the growth is 71.9% (inactive).

Turning to `CCOC(=O)N1C/C(=C/c2ccc(Cl)cc2)C(=O)/C(=C/c2ccc(Cl)cc2)C1`, the growth is 65.5% (inactive). As for `CCOC(=O)N1C=CC2C=CC1C1C=CC=CC2N1C(=O)OCC` (stereo not given), the figure is 84.5% (inactive); as for `CN(Cc1ccccc1)Cc1ccc([N+](=O)[O-])cc1I`, 93% (inactive); as for `COc1cc(-c2cc(/C=C3\C(=O)Nc4cc(Cl)ccc43)[nH]n2)cc(OC)c1OC`, 38.8% (inactive).

The values are drawn from PubChem BioAssay (NCI).
